From PubChem
Mtb MbtI inh: blocks the Mycobacterium tuberculosis siderophore enzyme MbtI. P9WFX0. purified MbtI enzyme, fluorescence intensity read-out. inhibition, % (concentration not given with the values). 100,000 tested, 0.89% active. AID 493033; in the data active = inhibition mostly above about 56%, no sharp cut-off; inactive = mostly below about 77%
AID504770: growth inhibitors of E. coli YBA685 in a screen for V. cholerae RctB (chromosome II replication) inhibitors | E. coli YBA685 rctB-dependent plasmid, OD600 growth, 3 h; active compounds read low | z-score (test concentration not listed) | 130,000 tested, 0.27% active | AID 504770; in the data active = z-score below about -2, passing the limit was not always enough
Polio RdRp inh: inhibitors of poliovirus RNA polymerase binding and polymerization; P03300; poliovirus polymerase elongation, fluorescence polarization; active compounds read low; % elongation, % (compound at 16.7 µg/mL); 150,000 tested, 0.66% active; in the data active = % elongation below about 90%
MenB inh: Mtb MenB enzyme inhibition | P9WNP5 | MenB enzyme assay, absorbance read-out | inhibition, % (test concentration not listed) | 100,000 tested, 0.43% active | AID 540299; in the data active = inhibition above about 21%, passing the limit was not always enough
Target sequence (P9WNP5 whole entry, looked up): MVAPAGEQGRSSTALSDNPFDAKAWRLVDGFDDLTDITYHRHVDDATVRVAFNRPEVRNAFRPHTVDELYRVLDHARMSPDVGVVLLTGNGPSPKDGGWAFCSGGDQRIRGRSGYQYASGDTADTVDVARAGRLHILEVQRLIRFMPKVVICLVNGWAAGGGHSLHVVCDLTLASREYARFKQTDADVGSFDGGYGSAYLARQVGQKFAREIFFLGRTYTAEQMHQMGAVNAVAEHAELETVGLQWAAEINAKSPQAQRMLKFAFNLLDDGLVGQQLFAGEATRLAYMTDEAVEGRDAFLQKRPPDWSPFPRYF
An asterisk follows results filed as active. Sampled rows, rich in hits. Any-hit rate of the full collection: about 1.4%.

`O=C1NC(=O)N(Cc2ccco2)C(=O)/C1=C\c1ccco1` gave Mtb MbtI inh 2, AID504770 -0.55, Polio RdRp inh 105 and MenB inh 12.
For CCCn1cnc2c(cnn2-c2ccccc2C)c1=O the results were Mtb MbtI inh 2, AID504770 0.35, Polio RdRp inh 100 and MenB inh 17.
For CC(NC(=O)c1ccc(-c2ccccc2)cc1)C(=O)O (stereo not given) the results were Mtb MbtI inh 3, AID504770 -1, Polio RdRp inh 103 and MenB inh 29*.
`CCOc1ccc(C(=O)NC(C(=O)Nc2ccc(S(=O)(=O)N(C)C)cc2)C(C)C)cc1` (stereo not given) gave Mtb MbtI inh 4, AID504770 -5*, Polio RdRp inh 102 and MenB inh -29.
O=C1C=CC(=O)N1C1CC1 was read as Mtb MbtI inh 91*, AID504770 -6*, Polio RdRp inh 102 and MenB inh 10.
Oc1c(C(c2cccs2)N2CCCCC2)ccc2cccnc12 (stereo not given) was read as Mtb MbtI inh 97*, AID504770 0.1, Polio RdRp inh 135 and MenB inh -76.
`CCn1c(SCCC#N)nnc1-c1ccncc1` gave Mtb MbtI inh 2, AID504770 -0.1, Polio RdRp inh 102 and MenB inh 31*.
Screening CCc1cc(=O)oc2cc(O)cc(O)c12 returned Mtb MbtI inh -50, AID504770 0.05, Polio RdRp inh 98 and MenB inh 47*.
`CC1c2cccc(O)c2CC2=C(O)C3(O)C(O)=C(C(N)=O)C(=O)C(N(C)C)C3C(O)C21` (stereo not given) gave AID504770 -4.1*, Polio RdRp inh 92 and MenB inh -78.
For CC1(C)CSC(=NCc2ccccc2)N1C(=O)Cn1[nH]c(=O)c2ccccc2c1=O the results were Mtb MbtI inh -13, AID504770 0.3, Polio RdRp inh 95 and MenB inh -42.
`C[C@H]1COc2c(N3CCN(C)CC3)c(F)cc3c(=O)c(C(=O)O)cn1c23` gave Mtb MbtI inh -51, AID504770 -4.4*, Polio RdRp inh 102 and MenB inh -7.
CC(C)c1ccc(N2C(=O)Cc3c2nc(N)c2c(N)nc(N4CCCC4)c(C#N)c32)cc1 was read as Mtb MbtI inh -113, AID504770 0.1, Polio RdRp inh 102 and MenB inh -8.
Screening CCN1CCCC1CNS(=O)(=O)c1cc(-c2cc(C)no2)ccc1C (stereo not given) returned Mtb MbtI inh 7, AID504770 -0.85, Polio RdRp inh 100 and MenB inh 8.
Screening Cc1cc(S(=O)(=O)NCC(C)C)ccc1OCC(=O)N1CCN(Cc2ccc3c(c2)OCO3)CC1 returned Mtb MbtI inh -10, AID504770 -0.2, Polio RdRp inh 99 and MenB inh -9.
`CSCCC(N=C1NS(=O)(=O)c2ccccc21)C(=O)N1CCN(C(=O)c2ccco2)CC1` (stereo not given) gave Mtb MbtI inh -9, AID504770 0.4, Polio RdRp inh 108 and MenB inh -26.
For CCOc1ccc2nc(SCc3nnc(-c4cccs4)o3)sc2c1 the results were Mtb MbtI inh 18, AID504770 -0.15, Polio RdRp inh 107 and MenB inh -1.
CCCn1c(=O)c2ccccc2n2c(SCC(=O)NC(=O)NC)nnc12 was read as Mtb MbtI inh -2, AID504770 -0.05, Polio RdRp inh 98 and MenB inh 6.
For CC1CC(NC2=NCCS2)CC(C)(C)C1 (stereo not given) the results were AID504770 1.2.
For Cc1ccc(-c2cn3c4ccccc4nc3n2CCCN2CCCCC2)cc1 the results were AID504770 -0.85, Polio RdRp inh 90* and MenB inh -9.
For O=c1cc(-c2ccccc2)ss1 the results were Mtb MbtI inh 53*, AID504770 -0.4, Polio RdRp inh 82* and MenB inh -14.
Screening CCOc1ccc(N2C(=O)CC(NCCNC(=O)c3ccc(Cl)cc3)C2=O)cc1 (stereo not given) returned Mtb MbtI inh 5, AID504770 0.85, Polio RdRp inh 102 and MenB inh 27*.
S=c1nc(Cc2ccccc2)[nH][nH]1 was read as AID504770 -0.35, Polio RdRp inh 96 and MenB inh 19.
CCCOC(=O)c1c(NC(=O)CSc2nc(-c3ccco3)cc(C(F)(F)F)n2)sc(C(=O)N(C)C)c1C was read as Mtb MbtI inh 37, AID504770 -0.1, Polio RdRp inh 99 and MenB inh -3.
For COc1ccc(OC)c(CNC(=O)Nc2cn(CC(C)C)c(=O)c3ccccc23)c1 the results were Polio RdRp inh 25*.
`CC(OC(=O)c1cc(S(=O)(=O)N(C)C)ccc1N1CCCC1)C(=O)N1CCc2ccccc21` (stereo not given) gave Mtb MbtI inh 0, AID504770 -3*, Polio RdRp inh 103 and MenB inh -2.
For Nc1nc(-c2sccc2Cl)cs1 the results were AID504770 -1.6.
`CCCc1nc(=S)c2ccccc2[nH]1` gave Mtb MbtI inh 92*, AID504770 -0.45, Polio RdRp inh 102 and MenB inh -26.
